Reference: the supplement of paper PMC10933113
Where a name gives a salt, the structure may show the parent alone. ± gives the uncertainty stated by the source.

Each compound was assayed on THP-1 (assay: CD86 surface expression induction over DMSO control (% over DMSO); higher = stronger dendritic cell activation). Conditions: exposure time: 24 h.
Protocol: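 hCLAT-like CD54 and CD86 surface expression on THP1 cells after 24 h exposure at a single concentration (highest non-cytotoxic concentration, or 100-200 µM if not cytotoxic). Flow cytometry (iQue) was run on 5,000 live cells.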

First: CN(C)c1ccc(C(=C2C=CC(=[N+](C)C)C=C2)c2ccccc2)cc1 [Malachite green oxalate*] (10 µM)
Second: N=C1C=CC(=C(c2ccc(N)cc2)c2ccc(N)cc2)C=C1 [C.I. Basic Red 9 monohydrochloride] (10 µM)
The “CD86 surface expression induction” value of the first is higher: 195 ± 53 for the first, -3.84 ± 5 for the second.

Going from Cc1cc(C2(c3cc(C)c(O)cc3C)OS(=O)(=O)c3ccccc32)c(C)cc1O [p-Xylenol blue] (200 µM) to CCc1oc2ccccc2c1C(=O)c1cc(I)c(O)c(I)c1 [Benziodarone] (100 µM), the “CD86 surface expression induction” value rises from 2.3 ± 1.9 to 7.99 ± 3.4.

Sc1nc2ccccc2s1 [2-Mercaptobenzothiazole] (100 µM) and COC(=O)Nc1nc2cc(Sc3ccccc3)ccc2[nH]1 [Fenbendazole] (100 µM) are within error of each other in “CD86 surface expression induction” value: -1.26 ± 3.2 for the first, -18.1 ± 26 for the second.

Compared with CCN(CC)c1ccc(C(=O)c2ccccc2C(=O)O)c(O)c1 [2-[4-(Diethylamino)-2-hydroxybenzoyl]benzoic acid] (10 µM), Oc1ccc2ccccc2c1N=Nc1ccccc1 [C.I. Solvent Yellow 14] (200 µM) is higher in “CD86 surface expression induction” value: -12.1 ± 11 for the first, 3.18 ± 3.5 for the second.

CCOc1ccc2nc3cc(N)ccc3c(N)c2c1 [Ethacridine lactate monohydrate] (200 µM) and Nc1ccc2cc3ccccc3cc2c1 [2-Aminoanthracene] (200 µM) are within error of each other in “CD86 surface expression induction” value: 42.2 ± 53 for the first, -10.7 ± 9.7 for the second.

Cc1c2ccccc2c(C)c2c1ccc1ccccc12 [7,12-Dimethylbenzanthracene] (10 µM) and O=C1c2ccccc2C(=O)C1c1ccc2ccccc2n1 [D & C Yellow II] (10 µM) are within error of each other in “CD86 surface expression induction” value: 47.5 ± 61 for the first, -14.2 ± 7.4 for the second.

Compared with O=C(O)Cc1cc(I)c(Oc2cc(I)c(O)c(I)c2)c(I)c1 [Tetrac] (100 µM), Oc1ccc(/C=C/c2cc(O)cc(O)c2)cc1 [Resveratrol] (100 µM) is lower in “CD86 surface expression induction” value: 12.3 ± 2 for the first, -3.05 ± 3.9 for the second.

CC(C(=O)O)c1ccc(/C=C2\CCCCC2=O)cc1 (stereo not given) [Pelubiprofen] (100 µM) and COc1cc(/C=C2\CCC/C(=C\c3ccc(O)c(OC)c3)C2=O)ccc1O [Cyclovalone] (10 µM) are within error of each other in “CD86 surface expression induction” value: -4.77 ± 4.1 for the first, -7.37 ± 5.9 for the second.

Clc1ccc2c(c1)Nc1ccccc1S2 [2-Chlorophenothiazine] (100 µM) and Clc1ccccc1-c1nc(-c2ccncc2)no1 [Pifexole] (100 µM) are within error of each other in “CD86 surface expression induction” value: -11 ± 14 for the first, 3.84 ± 13 for the second.

COc1ccc(-c2cc(=S)ss2)cc1 [Anethole trithione] (100 µM) and Cc1cccc(N(C)C(=S)Oc2ccc3c(c2)C2CCC3C2)c1 (stereo not given) [Tolciclate] (100 µM) are within error of each other in “CD86 surface expression induction” value: -4.63 ± 2.6 for the first, -1.12 ± 6 for the second.

CC(C)(C)OC(=O)c1ccc(O)cc1 [tert-Butyl 4-hydroxybenzoate] (100 µM) and CN(C)c1ccc(SC#N)cc1 [4-(Dimethylamino)phenylthiocyanate] (10 µM) are within error of each other in “CD86 surface expression induction” value: -2.42 ± 14 for the first, -14.3 ± 7 for the second.

CC1COc2ccccc2N1C(=O)C(Cl)Cl (stereo not given) [Benoxacor] (10 µM) and O=c1cc(-c2ccccc2)oc2ccccc12 [Flavone] (200 µM) are within error of each other in “CD86 surface expression induction” value: 17.1 ± 5.4 for the first, 16.4 ± 4.7 for the second.

Cc1ccc(O)c2ncccc12 [Tiliquinol] (10 µM) and Cc1ccc(N)cc1O [5-Amino-2-methylphenol] (200 µM) are within error of each other in “CD86 surface expression induction” value: 43.2 ± 60 for the first, -0.96 ± 6.3 for the second.

C#CCN(C)CCCOc1ccc(Cl)cc1Cl [Clorgyline hydrochloride] (100 µM) and COc1cc(Nc2c(C#N)cnc3cc(OCCCN4CCN(C)CC4)c(OC)cc23)c(Cl)cc1Cl [Bosutinib] (100 µM) are within error of each other in “CD86 surface expression induction” value: -4.71 ± 3.7 for the first, 5.12 ± 41 for the second.

C[n+]1cc2c3c(ccc2c2ccc4cc5c(cc4c21)OCO5)OCO3 [Sanguinarine] (10 µM) and CC(=O)Oc1ccc(C(c2ccc(OC(C)=O)cc2)c2ccccn2)cc1 [Bisacodyl] (100 µM) are within error of each other in “CD86 surface expression induction” value: 73.1 ± 11 for the first, 26.6 ± 55 for the second.

COP(=O)(O)OP(=O)(O)OC [Dimethyl dihydrogen diphosphate] (200 µM) and COC(=O)Nc1nc2ccc(C(=O)C3CC3)cc2[nH]1 [Cyclobendazole] (100 µM) are within error of each other in “CD86 surface expression induction” value: -3.42 ± 3.5 for the first, 7.71 ± 16 for the second.

CCN(CC)CCOc1ccc2c(c1)C(=O)c1cc(OCCN(CC)CC)ccc1-2 [Tilorone] (200 µM) and Clc1ccc(C(Cn2ccnc2)OCc2ccc(Sc3ccccc3)cc2)c(Cl)c1 (stereo not given) [Fenticonazole nitrate] (100 µM) are within error of each other in “CD86 surface expression induction” value: 58 ± 31 for the first, 102 ± 96 for the second.

O=C(CCCCCCC(=O)Nc1ccccc1)NO [Vorinostat (SAHA)] (100 µM) and O=C(NS(=O)(=O)/C=C/c1cccs1)c1ccc(F)cc1Br (200 µM) are within error of each other in “CD86 surface expression induction” value: 5.02 ± 4 for the first, -2.46 ± 4 for the second.

CC(C)(C)c1cc(O)c(C(C)(C)C)cc1O [2,5-Di-tert-butylbenzene-1,4-diol] (100 µM) and Nc1cc(-c2ccncc2)c[nH]c1=O [Amrinone] (100 µM) are within error of each other in “CD86 surface expression induction” value: 6.5 ± 4.4 for the first, -0.14 ± 4.2 for the second.

First: C=CC(=O)OCCn1c(=O)n(CCOC(=O)C=C)c(=O)n(CCOC(=O)C=C)c1=O (10 µM)
Second: CCCCNC(=S)NCCCC [N,N'-Dibutylthiourea] (10 µM)
The “CD86 surface expression induction” value of the first is higher: 14.2 ± 10 for the first, -9.37 ± 9.2 for the second.
